# Assay results: PubChem BioAssay AID624117 (National Center for Advancing Translational Sciences (NCATS), 2012)
# Records with an inconclusive call do not appear. Calls of active or inactive are those of the source. Calls follow the shape of the dose curve; as a rule, active = well fitted curve in the direction sought with a large enough effect; inconclusive = small, poorly fitted or top-dose-only effect, or another doubt; inactive = no such curve, though single readings can be large or run the other way.
# Assay: qHTS Assay for Rab9 Promoter Activators: Hit Validation Using Renilla Luciferase Read-Out
# Conditions: Huh7 NPC1 promoter Renilla luciferase reporter, 24 h; series mostly up to 76.9 µM
# Text: Niemann Pick Type C (NPC) is a rare neurodegenerative lipidosis that is characterized by lipid storage in the endosomal/lysosomal system. Treatment modalities for this devastating disease are currently non-existent due to the severe obstacles associated with accessing the central nervous system with proteins or genes. The majority of mutations causing NPC disease are missense mutations that are distributed throughout the length of the NPC1 protein, with the most prevalent being the I1061T allele. Although NPC1 mutant proteins may be functional, they are typically trapped in the ER due to misfolding. […] We have developed and optimized a cell based renilla luciferase reporter assay in 1536 well format for the identification of up-regulators of the mutant NPC1 promoter. This assay presents data on the validation of hits from the primary screen, which used a firefly luciferase read-out. NIH Chemical Genomics Center [NCGC] NIH Molecular Libraries Probe Production centers Network [MLPCN] MLPCN Grant: MH089375 Assay Submitter (PI): Yiannis A. Ioannou
# Huh7 cells stably expressing NPC promoter-luciferase will be seeded at 1,500 cells/well in 5 uL in 1,536-well white opaque plates with 23 nL/well of compound in DMSO solution. The assay plates will be incubated at 37 deg C for 24 hours, after which 3 uL/well BriteLite plus luciferase detection reagent mixture (Perkin Elmer) will be added. Luminescence signal will be measured in a ViewLux plate reader (Perkin Elmer) after a 10 minute incubation at the room temperature.
row,SMILES,outcome
1,COc1cccc(CCNCc2ccc(SC)cc2)c1,inactive
2,Cc1cccn2c(NCC3CCCO3)c(C(C)C)nc12 (stereo not given),inactive
3,CCC(=NCc1cccnc1)c1c(O)n(-c2ccccc2)c(=O)[nH]c1=O,inactive
4,CN1CCc2cc3c(c4c2C1Cc1ccccc1-4)OCO3 (stereo not given),inactive
5,O=C1c2ccccc2C(=O)N1Cc1nc2ccccc2c(=O)n1-c1cccnc1,inactive
